Shown are actives, neighbours in structure and some others; about 10% of the full set was active somewhere.
G9a block = inhibitors of human histone lysine methyltransferase G9a. Q96KQ7. G9a H3K9 monomethylation, AlphaScreen, 2 h. Potency, µM (top dose mostly 102 µM), for inactives: at the top dose activity, negative = inhibition, actives largely listed as inhibitors. hit rate 8.8% among 350,000. AID 504332; also: potency is read from the fitted curve at half-maximal effect; % is scaled to controls: 0 for no effect and ±100 for the full control effect; nearly all actives have a fitted effect of over 75% in size
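G9a (20 nM) was preincubated 15 min with compound, then reacted 2 h at room temperature with 500 nM biotin-H3K9 peptide and 20 µM SAM. Monomethyl-H3K9 detected by AlphaScreen using anti-H3K9me1 antibody.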
BAZ2B inh = BAZ2B (human) inhibition; AlphaScreen BAZ2B-H3K14Ac peptide displacement; Potency, µM (top dose mostly 114 µM), inactives show at the highest dose activity change, negative = inhibition, usual class: inhibitors; hit rate 4.4% among 360,000; also: potency is read from the fitted curve at half-maximal effect; % is scaled to controls: 0 for no effect and ±100 for the full control effect; nearly all actives have a fitted effect of over 60% in size
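In this displacement format the biotinylated H3(5-23) peptide acetylated at Lys14 serves as ligand at 50 nM, with BAZ2B at 50 nM in PBS pH 7.4 containing 0.01% Tween-20. Donor and acceptor beads are 10 ug/mL final.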
Six1-Eya2 blk = inhibitors of human Six1/Eya2 interaction; hit rate 0.56% among 360,000; Q15475+O00167; activity change, % (concentration not given with the values); AID 651725; AlphaScreen GST-Six1/His-Eya2 binding, biochemical; stronger effect = lower value; in the data active = activity change below about -65%; inconclusive = mostly about -30% to -63%; also: % is scaled to controls: 0 for no effect and ±100 for the full control effect
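AlphaScreen with GST-Six1 and His-Eya2 (5X mix: 250 nM and 500 nM), glutathione donor and nickel acceptor beads; buffer 50 mM Tris pH 8.0, 300 mM NaCl, 1 mM TCEP; 1 h at 37 C in the dark.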
JMJD2A Tudor inh = blocks the human JMJD2A Tudor domain | O75164 | AlphaScreen JMJD2A-Tudor / H3K4me3 peptide binding | Potency, µM (titrated, usually from 114 µM), for inactives: at the highest dose activity change, negative = inhibition, usual class: inhibitors | hit rate 4.4% among 390,000 | AID 504339; also: potency is read from the fitted curve at half-maximal effect; % is scaled to controls: 0 for no effect and ±100 for the full control effect; nearly all actives have a fitted effect of over 50% in size
Target sequence (O75164 whole entry, looked up, the tested form may be a part): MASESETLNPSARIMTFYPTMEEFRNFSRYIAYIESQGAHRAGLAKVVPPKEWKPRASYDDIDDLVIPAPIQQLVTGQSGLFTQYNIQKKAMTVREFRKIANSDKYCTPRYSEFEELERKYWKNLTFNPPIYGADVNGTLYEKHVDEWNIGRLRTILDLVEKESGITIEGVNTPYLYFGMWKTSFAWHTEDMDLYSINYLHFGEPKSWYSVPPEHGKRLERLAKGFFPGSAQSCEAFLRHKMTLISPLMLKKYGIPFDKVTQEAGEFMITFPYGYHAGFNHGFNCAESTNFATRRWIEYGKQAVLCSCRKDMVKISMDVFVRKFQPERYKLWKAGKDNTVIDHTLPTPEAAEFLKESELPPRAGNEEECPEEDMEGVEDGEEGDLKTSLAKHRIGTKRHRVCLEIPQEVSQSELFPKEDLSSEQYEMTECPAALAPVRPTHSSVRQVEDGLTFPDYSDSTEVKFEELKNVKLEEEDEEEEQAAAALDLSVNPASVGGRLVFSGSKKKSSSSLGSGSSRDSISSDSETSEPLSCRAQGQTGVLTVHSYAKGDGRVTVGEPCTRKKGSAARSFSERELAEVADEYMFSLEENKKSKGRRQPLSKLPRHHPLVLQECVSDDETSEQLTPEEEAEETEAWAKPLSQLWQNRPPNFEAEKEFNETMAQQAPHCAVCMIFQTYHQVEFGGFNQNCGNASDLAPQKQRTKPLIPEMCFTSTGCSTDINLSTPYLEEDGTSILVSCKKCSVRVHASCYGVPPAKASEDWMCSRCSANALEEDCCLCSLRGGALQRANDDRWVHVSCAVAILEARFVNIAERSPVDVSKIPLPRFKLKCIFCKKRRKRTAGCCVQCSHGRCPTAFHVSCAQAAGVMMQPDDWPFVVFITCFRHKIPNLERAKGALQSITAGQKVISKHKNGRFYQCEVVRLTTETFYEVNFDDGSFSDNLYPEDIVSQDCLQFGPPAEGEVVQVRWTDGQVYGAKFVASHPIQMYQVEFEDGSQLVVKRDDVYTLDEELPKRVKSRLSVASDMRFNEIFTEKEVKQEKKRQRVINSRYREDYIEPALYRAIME
HP1b chromo inh = HP1-beta chromodomain-methylated histone interaction inhibition; P83916; AlphaScreen HP1-beta / biotin-H3K9me3 peptide binding; Potency, µM (series often up to 114 µM), for inactives: at the highest dose activity change, negative = inhibition, actives largely listed as inhibitors; hit rate 0.56% among 390,000; AID 540317; also: potency is read from the fitted curve at half-maximal effect; nearly all actives have a fitted effect of over 70% in size
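Compound inhibition of the preformed complex between 50 nM HP1-beta and 50 nM biotinylated H3K9me3 peptide was read by AlphaScreen. Buffer was PBS pH 7.4 with 0.01% Tween-20. Incubations ran 30 min at room temperature, with 10 ug/mL donor/acceptor beads.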
CtBP-E1A inh = blocks the CtBP interaction with E1A | AlphaScreen GST-E1A/His-CtBP binding, 1536-well; stronger effect = lower value | activity change, % (concentration not given with the values) | hit rate 0.49% among 340,000 | AID 651724; in the data active = activity change below about -65%; inconclusive = mostly about -30% to -63%; also: % is scaled to controls: 0 for no effect and ±100 for the full control effect
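AlphaScreen with 125 nM GST-E1A and 125 nM His-CtBP (5X stocks) in Tris pH 8.0, 300 mM NaCl, BSA, Tween 20, TCEP. Compounds preincubated 2 h at 37 deg C, then glutathione donor/nickel acceptor beads added for 1 h at 37 deg C in dark.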
An asterisk follows results filed as active; ? = inconclusive; . = not tested or not shown; [ ] = dose if it differs, or a comment. Unless noted, calls follow the shape of the dose curve; as a rule, active = well fitted inhibition curve with a large enough effect; inconclusive = small, poorly fitted or top-dose-only effect; inactive = no such curve, though single readings can be large or run the other way.

SMILES	G9a block	BAZ2B inh	Six1-Eya2 blk	JMJD2A Tudor inh	HP1b chromo inh	CtBP-E1A inh
CCCCn1c(N)c(N(CCC(C)C)C(=O)CSc2nc3ccccc3n2C)c(=O)[nH]c1=O	.	.	-1	79µM*	-39%	-15
Cn1c(-c2sc3cc(C(F)(F)F)cnc3c2-c2cccs2)n[nH]c1=S	4µM*	-1%	-5	-30%	2%	-2
O=C1/C(=C/c2ccc([N+](=O)[O-])cc2)C=C(c2ccccc2)N1c1ccccc1	?	-26%	-5	-26%	-5%	-1
CCOc1ccc(CC(=O)Nc2c(C(=O)c3ccc(F)cc3)oc3ccc(Cl)cc23)cc1OCC	?	-17%	.	-4%	37%	.
O=C1C2C3C=CC(C3)C2C(=O)N1c1ccncc1 (stereo not drawn)	9%[12.7 µM]	-17%	6	-1%	-3%	9
CCOC(=O)C1=C(C)NC(C)=C(C(=O)OCC)C1C(=O)OCC(=O)NCCc1ccc(S(N)(=O)=O)cc1	3%[2.33 µM]	9%	3	2%	17%	-8
Cc1ccccc1NC(=S)/C(=C(\[O-])c1cc(C)n(Cc2ccccc2Cl)c1C)[n+]1ccccc1	50µM*	40µM*	-21	35µM*	?	22
CN(C)C(=S)NC(=NCc1ccc([N+](=O)[O-])cc1)c1ccccc1	71µM*	-17%	-4	-15%	56%	-7
COc1cccc(C(=O)NCC(c2ccc(N(C)C)cc2)N2CCc3ccccc32)c1 (stereo not drawn)	10µM*	7.9µM*	.	7.9µM*	10µM*	.
O=C1CC(Sc2nnnn2C2CCCCC2)C(=O)N1c1ccccc1 (stereo not drawn)	10µM*	-3%	0	-17%	1%	1
COc1ccc(OC)c(CNC(=O)c2cnc(N(C)C)nc2)c1	0%[59 µM]	-2%	.	-17%	16%	.
O=C(O)c1c[nH]c2c([N+](=O)[O-])cccc2c1=O	.	.	-10	20µM*	79µM*	-6
Cc1ccc(Nc2nc(N)nc(CN3CCN(Cc4ccc5c(c4)OCO5)CC3)n2)cc1C	.	40µM*	-2	?	-5%	-17
O=C1CCCC2=C1C(c1ccc(Cl)cc1)N=C(Nc1nc3ccccc3o1)N2 (stereo not drawn)	.	.	.	12%[57.1 µM]	19%[57 µM]	.
COc1cc(-c2noc(-c3ccc(N4CCN(C)CC4)c([N+](=O)[O-])c3)n2)cc(OC)c1OC	?	-31%	.	-10%	74%	.
O=S1(=O)N=C(Oc2ccc(Br)cc2)c2ccccc21	.	.	.	-30%	.	.
Cc1c(C)c2c(OCC(=O)O)cc3c(c2oc1=O)CCC(C)(C)O3	14%	-17%	-11	-1%	58%	.
O=C1NC[C@H](CCCCN2C[C@H](Cc3ccccc3)N(CCc3ccc(O)cc3)C(=O)C2=O)N(CCc2ccc(O)cc2)C1=O	.	.	-5	.	.	6
NNS(=O)(=O)c1ccc(N2CCCC2=O)c([N+](=O)[O-])c1	10µM*	-17%	8	25µM*	48%	.
O=C(Nc1nnc(-c2ccncc2)s1)C1CCCO1 (stereo not drawn)	?	-29%	-3	100µM*	-9%	-2
O=C(CCn1c(=O)c2cccn2c2cccnc21)NCc1ccccc1F	5%[59 µM]	-19%	.	3%	39%	.
CCOc1ccccc1NS(=O)(=O)c1ccc(N2CCCCS2(=O)=O)cc1	4%[59 µM]	-4%	.	-18%	-6%	.
COC(=O)C1=C(C(=O)OC)C(C(=O)OC)C(C(=O)OC)C(C(=O)OC)(C(=O)OC)C(C(=O)OC)=C1C(=O)OC (stereo not drawn)	.	.	9	89µM*	50µM*	2
Cc1ccccc1OCc1nc2ccccc2c(=O)n1/N=C/c1ccco1	?	-30%	-11	-11%	4%	-2
CCOC(=O)N1CCN(C(=O)C[C@@H]2C[C@@]3(C(=O)OC)CC(C)(C)CC=C3N(Cc3cccc4ccccc34)C2=O)CC1	.	.	-19	.	.	-2
SMILES	G9a block	BAZ2B inh	Six1-Eya2 blk	JMJD2A Tudor inh	HP1b chromo inh	CtBP-E1A inh
COc1ccc(CN(CC2CCC(C(=O)O)CC2)C(=S)Nc2ccc(C)c(Cl)c2)cc1 (stereo not drawn)	?	-2%	-2	-17%	10%	.
O=C1NC[C@H](Cc2ccccc2)N(C[C@H]2CCCN2C[C@H](Cc2ccccc2)N2C[C@H](Cc3ccc(O)cc3)N(CCc3ccccc3)C(=O)C2=O)C1=O	.	.	-7	-28%	6%	-1
CN(C)c1ccc(C(C(=O)NCC2CCCO2)N(Cc2ccccc2)C(=O)c2snc(C(N)=O)c2N)cc1 (stereo not drawn)	-20%	?	-12	?	-8%	-15
CC(C)CC1CCCC12NC(=O)NC2=O (stereo not drawn)	.	.	-1	-3%	23%	8
O=C(OCc1ccc([N+](=O)[O-])cc1)c1cc(=O)c2ccccc2o1	50µM*	-1%	0	-8%	18%	-11
Oc1ccc(C=NNC(=S)Nc2cccnc2)nc1	.	.	-97*	10µM*	19%	-6
OC(c1ccccc1)(c1nc(-c2ccc3c(c2)OCO3)cs1)C(F)(F)F (stereo not drawn)	.	.	1	.	.	0
C#CCOCCOCCOCCNc1nc(N2CCN(C(=O)CCCCCCCCCCNC(=O)[C@H](CCC(=O)O)n3cc(CCCCCN)nn3)CC2)nc(N2CCN(C(=O)CCCCCCCCCCNC(=O)[C@@H]([C@H](C)O)n3cc(C)nn3)CC2)n1	-8%[2.33 µM]	-38%	-5	?	16%	.
CCCNC(=S)N1CCC(NC(=O)C2CCCCC2)CC1	7%[12.7 µM]	2%	-1	22µM*	?	-2
CN1CCC(N(C)CC(=O)Nc2ccc3c(c2)OC(F)(F)O3)CC1	.	45µM*	7	2µM*	?	1
O=C1c2sc3nc4n(c(=O)c3c2CCC1Br)CCCCC4 (stereo not drawn)	4%[0.501 µM]	50µM*	-3	7.9µM*	?	5
O=C(CSc1nnc(Cn2c(=O)sc3ccccc32)n1-c1ccccc1)N1CCOCC1	45µM*	9%	0	5%	42%	10
CCN(CC)C(=O)CC(c1ccc(N(C)C)cc1)c1c(OC)cc(OC)c2ccc(=O)oc12 (stereo not drawn)	?	?	-15	45µM*	-18%	-17
N#Cc1cccc(NC(=O)N2CC[C@@]3(CCCNC3)C2)c1	-14%[12.7 µM]	.	.	.	.	.
Cc1cccc(NC(=O)CSc2nnc(CNC(=O)c3ccco3)o2)c1	11µM*	-11%	0	-2%	55%	4
Cc1ccc2[nH]c3c(c2c1)CN(C(=O)CN1c2ccc(F)cc2CCC1C)CC3 (stereo not drawn)	32µM*	40µM*	-20	45µM*	?	-17
COc1cccc(Nc2nc(C(N)Cc3ccc(C(F)(F)F)cc3)cs2)n1 (stereo not drawn)	.	.	-8	.	.	-7
COc1ccc(N=C2C(=Nc3ccc(OC)cc3)N(c3ccccc3)C(=S)N2C(=O)c2ccc(Cl)cc2)cc1	7.1µM*	?	-20	?	?	-6
Cc1cccc(C(=O)Nc2ccc(C(=O)N/N=C/c3ccco3)cc2)c1	.	.	-11	45µM*	?	-3
CC(C)S(=O)(=O)C1=NSC2=NC(=O)/C(=C\c3ccc(OC(=O)c4ccco4)cc3)C(=N)N21	19%[0.0925 µM]	?	-21	7%	32%	.
Cc1noc(NS(=O)(=O)c2ccc(NC(=O)CSc3nc4c(cc3C#N)CCCC4)cc2)c1C	25µM*	-9%	-15	-12%	39%	-5

Assay outcomes deposited in PubChem BioAssay by National Center for Advancing Translational Sciences (NCATS).
